This passage reports growth results from PubChem BioAssay (NCI).

Among the test systems are SK-MEL-2 melanoma; EKVX NSCLC; SN12C renal; UO-31 renal; TK-10 renal; ACHN renal; CAKI-1 renal; A498 renal; CCRF-CEM leukemia; MOLT-4 leukemia.
What all share (assay): NCI-60 one-dose screen, 48 h (100 = growth as untreated, 0 = no growth, -100 = all killed)
Holding throughout (conditions): 10 µM unless noted

Several values for one entry are separate records, joined by “and”; a condition that tells them apart may be missing. Equal entries are not always repeated. Compounds without any hit were thinned out: in the full panel of roughly 83,000, 20% have a hit.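 Compound tested at a single concentration for 48 hours in 96-well plates; a percent growth value below 10 was scored as active.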 Activity calls are given as the source filed them.

For the compound `CC(=O)/C(N=Nc1ccc(S(=O)(=O)c2ccc(N=N/C(C(C)=O)=C(/C)O)cc2)cc1)=C(\C)O`, the growth was 117% (inactive) in the experiment on SK-MEL-2 melanoma; 116% (inactive) with EKVX NSCLC; 110% (inactive) in the experiment with SN12C renal; 83.5% (inactive) in the experiment with UO-31 renal; 108% (inactive) in the experiment with TK-10 renal; 104% (inactive) in the experiment with ACHN renal. In addition, the growth with CAKI-1 renal is 100% (inactive); with A498 renal, 100% (inactive); with CCRF-CEM leukemia, 85.9% (inactive); in the experiment on MOLT-4 leukemia it was 100% (inactive).
As for `OC1CCCN(Cc2ccccc2)C1` (stereo not given), the growth is 115% (inactive) in the experiment on SK-MEL-2 melanoma; 116% (inactive) in the experiment on EKVX NSCLC; 98.5% (inactive) in the experiment on SN12C renal; 88.5% (inactive) in the experiment on UO-31 renal; 97.4% (inactive) in the experiment on TK-10 renal; 106% (inactive) with ACHN renal. Besides, the growth in the experiment on CAKI-1 renal is 105% (inactive); in the experiment with A498 renal, 96.2% (inactive); with CCRF-CEM leukemia it was 98.4% (inactive); in the experiment on MOLT-4 leukemia it was 92.5% (inactive).
On to `COc1cc(C2c3cc4c(cc3C(OC(=O)C[n+]3ccccc3)C3COC(=O)C23)OCO4)cc(OC)c1OC` (stereo not given), for which the growth in the experiment on SK-MEL-2 melanoma was 33.5% (inactive); in the experiment on EKVX NSCLC it was 42.5% (inactive); in the experiment on SN12C renal, 12.4% (inactive); in the experiment on UO-31 renal, 39.4% (inactive); in the experiment on TK-10 renal, 63.4% (inactive); in the experiment on ACHN renal, 20.9% (inactive). Besides, the growth in the experiment with CAKI-1 renal was 18.1% (inactive); with A498 renal, -19.9% (active); in the experiment on CCRF-CEM leukemia, 12.9% (inactive); with MOLT-4 leukemia it was 15.5% (inactive).
For the compound `Cc1cc(Cl)nc(Nc2ccccc2)n1`, the growth with SK-MEL-2 melanoma was 106% (inactive); with EKVX NSCLC it was 93.8% (inactive); in the experiment on SN12C renal it was 96.1% (inactive); with UO-31 renal it was 102% (inactive); with TK-10 renal, 94.4% (inactive); in the experiment with ACHN renal, 98.9% (inactive). Also, the growth is 78.7% (inactive) in the experiment with CAKI-1 renal, 93.3% (inactive) with A498 renal, 99.3% (inactive) in the experiment with CCRF-CEM leukemia and 94.8% (inactive) in the experiment with MOLT-4 leukemia.
In the case of `CCN(CC)Cc1cc2[nH]c3c4ccc(Cl)cc4ncc3c2cc1OC`, the growth with SK-MEL-2 melanoma is 160% (inactive) and 97.9% (inactive); in the experiment on EKVX NSCLC, 83.5% (inactive) and 75% (inactive); in the experiment with SN12C renal it was 72.9% (inactive) and 78.8% (inactive); with UO-31 renal, 110% (inactive) and 66.2% (inactive); with TK-10 renal, 123% (inactive) and 89.8% (inactive); in the experiment on ACHN renal, 83.7% (inactive) and 73.4% (inactive). The growth in the experiment on CAKI-1 renal is 31.9% (inactive) and 81.3% (inactive); in the experiment on A498 renal, 146% (inactive) and 106% (inactive); in the experiment on CCRF-CEM leukemia it was -21.5% (active) and 61% (inactive); in the experiment on MOLT-4 leukemia it was 40.4% (inactive).
On to `CCCC(=O)Oc1ccc(CC)cc1`, for which the growth with SK-MEL-2 melanoma was 107% (inactive); with EKVX NSCLC, 99% (inactive); with SN12C renal, 98.5% (inactive); in the experiment on UO-31 renal, 93.7% (inactive); with TK-10 renal, 97.2% (inactive); in the experiment on ACHN renal it was 107% (inactive). Moreover, the growth is 96.1% (inactive) in the experiment on CAKI-1 renal, 78.1% (inactive) in the experiment on A498 renal, 107% (inactive) in the experiment with CCRF-CEM leukemia and 101% (inactive) with MOLT-4 leukemia.
For `CCCCCc1cc[n+](CC(=O)c2ccccc2)cc1`, the growth is 101% (inactive) and 104% (inactive) with SK-MEL-2 melanoma; 90.4% (inactive) in the experiment with EKVX NSCLC; 99.8% (inactive) and 103% (inactive) in the experiment on SN12C renal; 85.6% (inactive) and 91.3% (inactive) in the experiment with UO-31 renal; 120% (inactive) and 101% (inactive) with TK-10 renal; 102% (inactive) with ACHN renal. Further, the growth in the experiment with CAKI-1 renal is 98.7% (inactive); with A498 renal it was 87.5% (inactive) and 85.7% (inactive); with CCRF-CEM leukemia it was 92.2% (inactive) and 99.4% (inactive); in the experiment with MOLT-4 leukemia it was 104% (inactive) and 109% (inactive).
`C/C=C/C(=O)OCCCCCCCCCCCC`: the growth was 94.3% (inactive) in the experiment with SK-MEL-2 melanoma; 111% (inactive) with EKVX NSCLC; 81.6% (inactive) in the experiment on SN12C renal; 109% (inactive) with UO-31 renal; 92.8% (inactive) with TK-10 renal; 103% (inactive) in the experiment with ACHN renal. Further, the growth is 101% (inactive) in the experiment with CAKI-1 renal, 103% (inactive) in the experiment with A498 renal, 117% (inactive) in the experiment with CCRF-CEM leukemia and 83.1% (inactive) in the experiment on MOLT-4 leukemia.
Regarding `O=C(NC(=O)c1ccc(F)c(Cl)c1)NC1CC1`, the growth with SK-MEL-2 melanoma was 107% (inactive); in the experiment on EKVX NSCLC it was 89.6% (inactive); in the experiment with SN12C renal, 102% (inactive) and 87.9% (inactive); with UO-31 renal, 96.8% (inactive); in the experiment with TK-10 renal it was 94.3% (inactive) and 96.1% (inactive); in the experiment on ACHN renal, 106% (inactive) and 108% (inactive). In addition, the growth is 104% (inactive) and 87.1% (inactive) in the experiment on CAKI-1 renal; 95.8% (inactive) and 96% (inactive) in the experiment with A498 renal; 97.2% (inactive) and 101% (inactive) in the experiment on CCRF-CEM leukemia; 94.2% (inactive) and 75.6% (inactive) in the experiment with MOLT-4 leukemia.
In the case of `CCN(CC)CCO/N=C1\CC(c2ccc(OC)c(OC)c2)Oc2ccccc21` (stereo not given), the growth in the experiment on SK-MEL-2 melanoma is 104% (inactive); in the experiment on EKVX NSCLC, 96.3% (inactive); in the experiment on SN12C renal, 99.1% (inactive); with UO-31 renal, 71.7% (inactive); in the experiment on TK-10 renal, 86.9% (inactive); in the experiment on ACHN renal it was 101% (inactive). Besides, the growth in the experiment with CAKI-1 renal is 83.3% (inactive); in the experiment on A498 renal, 112% (inactive); in the experiment on CCRF-CEM leukemia, 93% (inactive); with MOLT-4 leukemia, 90.6% (inactive).
As to `CCNC1=CC(=O)c2ncccc2C1=O`, the growth with SK-MEL-2 melanoma was 26.9% (inactive); with EKVX NSCLC, 72.6% (inactive); with SN12C renal it was -32.2% (active); in the experiment on UO-31 renal, 48.4% (inactive); in the experiment with TK-10 renal it was 83.6% (inactive); in the experiment with ACHN renal, 59% (inactive). Besides, the growth is 55.8% (inactive) in the experiment with CAKI-1 renal, 80.8% (inactive) in the experiment with A498 renal, 76.7% (inactive) in the experiment with CCRF-CEM leukemia and 52.6% (inactive) in the experiment on MOLT-4 leukemia.
Regarding `COc1ccc(CCl)c(C)c1OC`, the growth was 104% (inactive) in the experiment on SK-MEL-2 melanoma; 104% (inactive) in the experiment with EKVX NSCLC; 98.2% (inactive) with SN12C renal; 89.7% (inactive) in the experiment on UO-31 renal; 102% (inactive) with TK-10 renal; 110% (inactive) with ACHN renal. For the same compound, the growth is 101% (inactive) in the experiment with CAKI-1 renal, 89.5% (inactive) in the experiment with A498 renal, 97.3% (inactive) with CCRF-CEM leukemia and 104% (inactive) in the experiment with MOLT-4 leukemia.
